Calls of active or inactive are those of the source. Entries that show only a call come without a potency. Calls follow the shape of the dose curve; as a rule, active = well fitted activation curve with a large enough effect in the repeat runs; inconclusive = weak or mixed curves; inactive = flat fitted curve, though single readings scatter.
Each compound was assayed against KiSS-1 receptor (Homo sapiens) (UniProt Q969F8) (assay: Human kisspeptin (KISS1R) small molecule agonists, calcium flux assay in KISS1R-HEK293 cells (AID 1920064)). Details: KISS1R-HEK293, calcium flux fluorescence, agonist; series mostly up to 76.8 µM; activation: at the top concentration.
Sequence of KiSS-1 receptor (Homo sapiens) (Q969F8 whole entry, looked up): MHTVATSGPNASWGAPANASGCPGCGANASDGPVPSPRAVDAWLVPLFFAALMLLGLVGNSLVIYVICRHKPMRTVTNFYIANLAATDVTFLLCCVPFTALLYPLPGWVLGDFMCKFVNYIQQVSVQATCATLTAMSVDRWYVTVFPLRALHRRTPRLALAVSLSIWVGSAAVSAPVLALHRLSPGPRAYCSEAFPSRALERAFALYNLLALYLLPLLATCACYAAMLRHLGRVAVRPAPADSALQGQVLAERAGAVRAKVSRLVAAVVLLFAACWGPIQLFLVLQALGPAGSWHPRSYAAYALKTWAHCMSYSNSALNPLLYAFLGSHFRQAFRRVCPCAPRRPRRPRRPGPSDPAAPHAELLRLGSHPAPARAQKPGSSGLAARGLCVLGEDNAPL
Source text: National Center for Advancing Translational Sciences [NCATS]
Division of Preclinical Innovation [DPI]
U.S. Environmental Protection Agency [EPA]
National Institutes of Environmental Health Sciences [NIEHS]
National Toxicology Program [NTP]
U.S. Food and Drug Administration [FDA]
Kisspeptin and its receptor KISS1R play key roles in mammalian reproduction due to their involvement in the onset of puberty and control of the hypothalamic-pituitary-gonadal axis such as regulates GnRH release from the hypothalamus. The kisspeptin/KISS1R system also plays a direct role in peripheral organs (including the ovary, testis, uterus, and placenta) and is implicated in reproductive diseases such as miscarriage and polycystic ovary syndrome (PCOS). Abnormal KISS1R activity is associated with abnormal puberty, infertility, endometriosis, and hormone-dependent tumors. The KISS1 receptor (KISS1R, also called GPR54), a G-protein-coupled receptor (GPCR), acts (through phospholipase C) to increase intracellular inositol trisphosphate and then release intracellular calcium stores. Cell-based KISS1R-HEK293 assay is using HEK293 cells that have been genetically engineered to express the human KISS1R, which activity can be measured by calcium signaling. A compound/drug can activate (agonist) KISS1R that can be monitored by levels of intracellular calcium.
KISS1R-HEK293 cells developed by Codex Corp contain human KISS1R gene, which was stably integrated into HEK 293 cells. The compound activation can be detected by fluorescence intensity via calcium flux assay. This cell line has been used to screen the Tox21 10K compound library to identify agonists of KISS1R.
KISS1R-Hek293 cells were dispensed at 1500 cells/4uL/well in 1536-well black wall/clear bottom plates using a multidrop dispenser. After the assay plates were incubated at a 37 C/5% CO2 incubator for 18 hours, 4 microL of Calcium Dye Solution was added to each well. The plates were incubated at 37 C for 1 hour. And then 23 nL of compounds dissolved in DMSO, positive controls, or DMSO only was transferred to the assay plate by a pin tool station. The fluorescence intensity in the plates was measured using FDSS 7000EX kinetic plate reader with a filter set of Ex/Em=480/540 for 3 min at 1 sec intervals. Each test compound was measured at 15 concentrations and in triplicates.

| SMILES | activation | Potency |
| --- | --- | --- |
| CC(C(=O)c1ccccc1)N(C)C (stereo not given) | -0.246% [at 35.3 µM] (inactive) |  |
| NC(=O)CN1CCCC1=O | -3.98% (inactive) |  |
| CCCOC(=O)c1cncn1C(C)c1ccccc1 (stereo not given) | -1.57% [at 35.3 µM] (inactive) |  |
| O=P(O)(O)CN(CP(=O)(O)O)CP(=O)(O)O |  | inactive |
| CCCCC(C#N)(Cn1cncn1)c1ccc(Cl)cc1 (stereo not given) |  | inactive |
| CC(NC(C)(C)C)C(=O)c1cccc(Cl)c1 (stereo not given) |  | inactive |
| Oc1cc(Cl)ccc1Oc1ccc(Cl)cc1Cl |  | inactive |
| CN1C(=O)CN=C(c2ccccc2)c2cc(Cl)ccc21 |  | inactive |
| Sc1ccccc1Cl | 0.324% [at 35.3 µM] (inactive) |  |
| CCCCCCCCCCCCCCCCCC(=O)O |  | inactive |
| CC(C)(O)C(=O)Nc1ccc([N+](=O)[O-])c(C(F)(F)F)c1 |  | inactive |
| CC(C)(OOC(C)(C)c1ccccc1)c1ccccc1 |  | inactive |
| CC(C)c1ccc(CO)cc1 |  | inactive |
| O=NN(c1ccccc1)c1ccccc1 |  | inactive |
| CCN(CC)Cc1nccn1-c1ccc([N+](=O)[O-])cc1C(=O)c1ccccc1Cl | -1.6% [at 35.3 µM] (inactive) |  |
| Clc1ccccc1Cl |  | inactive |
| O=[N+]([O-])/N=C1\NCCN1Cc1ccc(Cl)nc1 |  | inactive |
| CC(C)(C)C(=O)C(Cl)Cl | -1.12% (inactive) |  |
| CC1=C(C(=O)Nc2ccccc2)SCCO1 |  | inactive |
| O=c1nc(O)n(Cl)c(=O)n1Cl |  | inactive |

| SMILES | activation | Potency |
| --- | --- | --- |
| CC(c1ccc(O)cc1)c1ccc(O)cc1 |  | inactive |
| CC(C)OC(=O)Nc1cccc(Cl)c1 |  | inactive |
| CC(C)N(C(=O)SCC(Cl)=C(Cl)Cl)C(C)C |  | inactive |
| CCCCCCCCCCCCCCCC[n+]1ccccc1 |  | inactive |
| CC[n+]1ccccc1 |  | inactive |
| C=CC1(C)OC(=O)N(c2cc(Cl)cc(Cl)c2)C1=O (stereo not given) |  | inactive |
| CCc1cc(C)cc(CC)c1-c1c(OC(=O)C(C)(C)C)n2n(c1=O)CCOCC2 | 3.54% (inactive) |  |
| Cc1cccc(C)c1NC(=O)CN1CCCC1=O |  | inactive |
| C(CCOCC1CO1)COCC1CO1 (stereo not given) | 2.27% (inactive) |  |
| Nc1ccc(Cl)cc1 |  | inactive |
| ClCCOCCCl |  | inactive |
| CCOP(=S)(OCC)SCCSCC |  | inactive |
| CCC(=O)OC1(c2ccccc2)CCN(C)CC1 | 0.917% (inactive) |  |
| CCCCOC(=O)c1ccccc1C(=O)O | 6.55% (inactive) |  |
| Cc1ccc2cc(C)ccc2c1 | 0.466% (inactive) |  |
| CCCCOC(=O)c1ccccc1C(=O)OCc1ccccc1 |  | inactive |
| CC1CN1 (stereo not given) | -0.439% (inactive) |  |
| O=S(=O)(c1ccc(O)cc1)c1ccc(O)cc1 |  | inactive |
| CCCCN(CC)c1c([N+](=O)[O-])cc(C(F)(F)F)cc1[N+](=O)[O-] |  | inactive |
| N#CC(Br)Br |  | inactive |
